Each sequence was assayed against T1, Croc (Drosophila melanogaster, UniProt P32027 54-175) (assay: FP; 20 mM Tris-acetate pH 7.0, 50 "nM" NaCl as printed (probably mM), 0.01% Tween 20, 0.1 mM DTT; conventional titration). Conditions: tags: N-GST (pGEX-6P-1, kept); dsDNA, one strand shown.
T1 sequence: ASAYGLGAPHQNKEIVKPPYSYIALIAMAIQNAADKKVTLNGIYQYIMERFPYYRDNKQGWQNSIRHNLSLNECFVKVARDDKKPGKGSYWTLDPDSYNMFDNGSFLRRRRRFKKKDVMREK
In the case of TTAGATAAATAAA, the binding signal is reported as 2.04 Kd / Kd of best base at the position. With TTAGAGAAATATA the binding signal was 48.4 Kd / Kd of best base at the position. In the case of TTAGATAAATATT, the binding signal is reported as 1.02 Kd / Kd of best base at the position. For TTAGATAAATCTA, the binding signal was 46 Kd / Kd of best base at the position. TTAGACAAATATA was tested, and the binding signal was 16.3 Kd / Kd of best base at the position. With TTAGATCAATATA the binding signal was 8.58 Kd / Kd of best base at the position. In the case of TTAGAAAAATATA, the binding signal is reported as 7.44 Kd / Kd of best base at the position. In the case of TTAGATAAACATA, the binding signal is reported as 1.86 Kd / Kd of best base at the position. With CTAGATAAATATA the binding signal was 4.3 Kd / Kd of best base at the position. In the case of TTCGATAAATATA, the binding signal is reported as 33 Kd / Kd of best base at the position. With TTAAATAAATATA the binding signal was 1.66 Kd / Kd of best base at the position. With TTTGATAAATATA the binding signal was 15.4 Kd / Kd of best base at the position. TTAGATAACTATA was tested, and the binding signal was 387 Kd / Kd of best base at the position. TTAGATAATTATA was tested, and the binding signal was 197 Kd / Kd of best base at the position. With TTAGATAAAAATA the binding signal was 380 Kd / Kd of best base at the position. TTAGATAAAGATA was tested, and the binding signal was 119 Kd / Kd of best base at the position. In the case of TTAGGTAAATATA, the binding signal is reported as 3.08 Kd / Kd of best base at the position. For TTAGATAAATTTA, the binding signal was 35.4 Kd / Kd of best base at the position. For GTAGATAAATATA, the binding signal was 13.8 Kd / Kd of best base at the position. For TTAGATACATATA, the binding signal was 93.4 Kd / Kd of best base at the position. In the case of TTAGATAAATATA, the Kd is reported as roughly 0.3 nM. TTAGATAAATATC was tested, and the binding signal was 2.74 Kd / Kd of best base at the position. In the case of TTAGATAAATACA, the binding signal is reported as 1.16 Kd / Kd of best base at the position. TTAGATAGATATA was tested, and the binding signal was 1160 Kd / Kd of best base at the position. With TTAGTTAAATATA the binding signal was 43.2 Kd / Kd of best base at the position. In the case of TTAGATATATATA, the binding signal is reported as 164 Kd / Kd of best base at the position. In the case of TTGGATAAATATA, the binding signal is reported as 5.64 Kd / Kd of best base at the position. For TGAGATAAATATA, the binding signal was 76.4 Kd / Kd of best base at the position. For TTACATAAATATA, the binding signal was 6.62 Kd / Kd of best base at the position. With TTATATAAATATA the binding signal was 2.66 Kd / Kd of best base at the position. TTAGATAAATAGA was tested, and the binding signal was 5.76 Kd / Kd of best base at the position. With TTAGATAAGTATA the binding signal was 95 Kd / Kd of best base at the position. TAAGATAAATATA was tested, and the binding signal was 7.76 Kd / Kd of best base at the position. TTAGATAAATATG was tested, and the binding signal was 17.4 Kd / Kd of best base at the position. In the case of ATAGATAAATATA, the binding signal is reported as 9.22 Kd / Kd of best base at the position. TTAGATGAATATA was tested, and the binding signal was 2300 Kd / Kd of best base at the position. For TTAGCTAAATATA, the binding signal was 38.6 Kd / Kd of best base at the position. With TTAGATTAATATA the binding signal was 109 Kd / Kd of best base at the position. With TCAGATAAATATA the binding signal was 51.8 Kd / Kd of best base at the position.

Reference: article PMC5913336, “True equilibrium measurement of transcription factor-DNA binding affinities using automated polarization microscopy”
